Screening data (PubChem)
gsp ag: qHTS for Agonist of gsp, the Etiologic Mutation Responsible for Fibrous Dysplasia/McCune-Albright Syndrome: qHTS; actives 0.13% (n = 340,000); Potency, µM (highest dose often 76.9 µM), most hits filed as activators; AID 624287, 2012; gsp mutant cells, cAMP HTRF, 30 min; active = well fitted activation curve with a large enough effect; inconclusive = small, poorly fitted or top-dose-only effect, or another doubt; inactive = no such curve, though single readings can be large or run the other way; cell line not stated here;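 note: phosphodiesterase inhibitor Ro 20-1724 added with compounds to block cAMP breakdown; nearly all actives have a fitted effect of over 60% in size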
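Cells stably selected in G418 were plated at 2000/well, grown 16-24 hr, then given compounds in DMSO with the PDE inhibitor […] (300 uM solution added) for 30 min at 37C; cAMP was read by HTRF.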
gsp antagonist: qHTS for Antagonists of gsp, the Etiologic Mutation Responsible for Fibrous Dysplasia/McCune-Albright Syndrome: qHTS; gsp-mutant cells, cAMP HTRF, 30 min; Potency, µM (series often up to 76.9 µM), hits mostly inhibitors; actives 0.4% (n = 340,000); calls by dose curve; cell line not stated here;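 note: intracellular cAMP measured with PDE inhibitor Ro 20-1724 present during compound exposure; nearly all actives have a fitted effect of over 65% in size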
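Measurement of cellular cAMP by homogeneous time-resolved fluorescence following a 30 min compound exposure at 37C. The PDE inhibitor […] was present throughout; the assay buffer was DPBS with 0.05% BSA and 0.005% Tween 20.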
MBNL1-CUG inh: qHTS Assay for Inhibitors of MBNL1-poly(CUG) RNA binding | TR-FRET MBNL1-His/biotin-(CUG)12 binding, 665/545 ratio | Potency, µM (series often up to 57.5 µM), actives largely listed as inhibitors | Muscleblind-like protein 1 (Homo sapiens), Q9NR56 | actives 0.036% (n = 280,000); active = well fitted inhibition curve with a large enough effect in the signal ratio, with a control signal flat, not every such curve was filed as active; inconclusive = small, poorly fitted or top-dose-only effect, or effect the other way, or a change in a side signal; inactive = no such curve, though single readings can be large or run the other way; the % refers to the signal ratio
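Compounds (final 92 nM to 58 uM) are added to His-tagged MBNL1 and biotin-(CUG)12, then terbium anti-His antibody and streptavidin-XL665 (5 nM final). After 60 min at room temperature, the 665/545 nm ratio is read.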
BCR signal inh: qHTS Assay to Find Inhibitors of Chronic Active B-Cell Receptor Signaling | Potency, µM (top dose mostly 46.1 µM), most hits filed as inhibitors | AID 493014, 2011 | ABC-DLBCL IkBa-CBG/CBR reporter, luminescence ratio, 4 h | actives 0.05% (n = 340,000); active = well fitted inhibition curve with a large enough effect in the signal ratio, with a control signal flat, not every such curve was filed as active; inconclusive = small, poorly fitted or top-dose-only effect, or effect the other way, or a change in a side signal; the % refers to the signal ratio
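TMD8 ABC-DLBCL cells carrying doxycycline-inducible green luciferase fused to IkappaBalpha plus unfused red luciferase were exposed to compounds (up to 46 uM) for 4 hrs at 37C. Activity came from the overlap-corrected green/red luminescence ratio.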
S-ASM inh: Inhibitors of Secretory Acid Sphingomyelinase (S-ASM): qHTS | Potency, µM (titrated, usually from 57.5 µM), usual class: inhibitors | Sphingomyelin phosphodiesterase (Homo sapiens), P17405 | placental ASM, HMU-PC fluorogenic substrate, 60 min | actives 0.006% (n = 340,000) | AID 504937, 2011; active = well fitted inhibition curve with a large enough effect; inconclusive = small, poorly fitted or top-dose-only effect; inactive = no such curve, though single readings can be large or run the other way
Target sequence (P17405 47-631 limits assumed): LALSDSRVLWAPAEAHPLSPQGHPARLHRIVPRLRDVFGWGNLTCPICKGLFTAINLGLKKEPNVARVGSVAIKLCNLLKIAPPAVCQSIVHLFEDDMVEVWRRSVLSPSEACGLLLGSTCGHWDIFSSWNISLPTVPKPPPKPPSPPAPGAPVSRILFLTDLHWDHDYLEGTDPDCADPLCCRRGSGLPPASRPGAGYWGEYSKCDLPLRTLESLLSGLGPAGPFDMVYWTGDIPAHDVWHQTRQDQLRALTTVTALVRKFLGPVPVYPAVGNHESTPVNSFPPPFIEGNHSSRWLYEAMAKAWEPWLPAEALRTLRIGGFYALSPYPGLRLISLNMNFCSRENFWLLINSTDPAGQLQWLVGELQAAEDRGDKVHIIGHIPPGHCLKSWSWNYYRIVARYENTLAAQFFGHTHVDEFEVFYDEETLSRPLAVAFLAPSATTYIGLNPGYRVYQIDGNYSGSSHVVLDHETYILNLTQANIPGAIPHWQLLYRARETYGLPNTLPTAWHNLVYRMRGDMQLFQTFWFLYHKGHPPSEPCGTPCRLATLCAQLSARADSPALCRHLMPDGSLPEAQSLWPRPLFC
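Fluorescence read-out (Ex 386 nm, Em 447 nm) after stopping the reaction at pH 10. Enzyme: ASM from human placenta; substrate HMU-PC0, 9 uM final; 60 min, 37 °C. Compound preincubation 10 min, ambient temperature.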
Of the large screens only hits and unclear results are named; the others gave an inactive call. Shown are actives, neighbours in structure and some others; about 0.62% of the full set was active somewhere.

Cc1nn(Cc2ccc(Cl)cc2)c(C)c1NC(=O)c1cc(-c2ccco2)on1	none
CCn1c(=S)[nH]c2nc3c(cc2c1=O)CCCC3	gsp ag 8.9µM
O=C(O)c1cc(-c2ccccc2)nc(-c2ccccc2)c1	gsp antagonist 32µM (no result: MBNL1-CUG inh)
CCOC(=O)c1ccc(CC(=O)c2ccc(O)cc2O)o1	gsp antagonist 8.9µM
COc1ccc(C(=O)C2CCCN(C(=O)c3cc(C4CC4)[nH]n3)C2)c(C)c1 (stereo not given)	none
CCc1ccccc1NC(=O)CN1CCN(CC(=O)Nc2ccc3c(c2)OC2(CCCCC2)O3)CC1	none (no result: MBNL1-CUG inh, BCR signal inh)
O=C(CCC(=O)N1CC2CCCN2c2ccccc21)NCc1ccc(Cl)cc1 (stereo not given)	none (no result: gsp ag, gsp antagonist, MBNL1-CUG inh, S-ASM inh)
Cc1c(C(=O)N2CCCCC2C)sc2ncnc(N3CCc4ccccc4C3)c12 (stereo not given)	gsp antagonist 11µM, BCR signal inh inconclusive
COc1cccc(-c2noc(C3CCCN(C(=O)c4ccccc4OC)C3)n2)c1 (stereo not given)	gsp antagonist 35µM, BCR signal inh inconclusive
Cc1nn(Cc2ccc(Cl)c(Cl)c2)c(C)c1NC(=O)c1cc(-c2ccco2)on1	gsp antagonist 32µM
CC1(C)Cc2c(sc3nc(-c4ccccc4)n(N)c(=O)c23)CO1	BCR signal inh inconclusive
COc1ccc(-c2cccc(C(=O)Nc3ccccc3C)c2)cc1	BCR signal inh inconclusive
Cc1cc(C(=O)CSc2nc3ccccc3c(=O)n2C)c(C)n1CC1CCCO1 (stereo not given)	BCR signal inh inconclusive (no result: gsp ag, gsp antagonist, S-ASM inh)
COc1ccc(Nc2nc(N3CCCC3)c3ccccc3n2)cc1	none
CC(C)Cn1c(N)c(C(=O)COC(=O)c2ccc(Cl)cc2)c(=O)n(C)c1=O	gsp antagonist inconclusive
O=C(Nc1c2c(nn1-c1ccccc1)CS(=O)(=O)C2)C1CC1	none (no result: gsp antagonist, MBNL1-CUG inh, BCR signal inh, S-ASM inh)
O=C(CN1C(=O)S/C(=C\c2ccccn2)C1=O)Nc1ccccc1	none
O=c1[nH]c(=S)[nH]cc1Oc1ccc(Cl)cc1Cl	gsp ag 6.3µM
CCOc1ccccc1NC1=C(OC)C(=O)C(Nc2ccccc2OCC)=C(OC)C1=O	none (no result: MBNL1-CUG inh, BCR signal inh)
O=C(CCc1nc2ccccc2c(=O)[nH]1)N1CCN(C/C=C/c2ccccc2)CC1	gsp antagonist 22µM, MBNL1-CUG inh inconclusive, BCR signal inh inconclusive
O=C(CSc1nnc(Nc2ccccc2)s1)NC1CC1	none (no result: MBNL1-CUG inh)
COc1ccc(-n2c(CCC(=O)O)ccc2-c2ccc(F)cc2)c(OC)c1	gsp antagonist 35µM
Cc1ccccc1OCCC(=O)OCC(=O)c1c(N)n(CC(C)C)c(=O)n(C)c1=O	gsp antagonist 32µM (no result: MBNL1-CUG inh, BCR signal inh, S-ASM inh)
CCOC(=O)N1CCN(CC(=O)c2ccc(O)c(C)c2O)CC1	none
CCOc1ccc(/C=N/NC(=O)c2ccccc2O)cc1CN1CC2CC(C1)c1cccc(=O)n1C2 (stereo not given)	gsp antagonist 35µM, BCR signal inh inconclusive (no result: gsp ag, MBNL1-CUG inh)
CCN(CC)S(=O)(=O)c1ccc(/C=C/C(=O)OCC(=O)NCc2cccs2)cc1	none (no result: MBNL1-CUG inh)
CC(=O)N1CCN(c2ccc(Nc3ncnc4c3oc3ccccc34)cc2)CC1	gsp antagonist 28µM, BCR signal inh inconclusive
CC(C)Cn1c(N)c(C(=O)COC(=O)/C=C/c2ccccc2)c(=O)n(C)c1=O	gsp antagonist 35µM (no result: MBNL1-CUG inh)
CC(=O)Nc1nc2[nH]ccc2c(=O)[nH]1	none (no result: gsp antagonist, MBNL1-CUG inh, BCR signal inh, S-ASM inh)
CNC(=O)C[C@H]1C(=O)N(c2ccccc2)C[C@@H]1C	none (no result: gsp antagonist, MBNL1-CUG inh, BCR signal inh, S-ASM inh)
CC1CN(C(=O)CCC(=O)NCCCc2ccccc2)c2ccccc2O1 (stereo not given)	none
Cc1ccc(-c2nn(-c3ccccc3)cc2/C=C/C(=O)OCC(=O)NC2CC2)o1	gsp antagonist 50µM
COc1ccc(-n2c(=S)[nH]c3sc(-c4ccccc4)cc3c2=O)c(OC)c1	none
Cc1oc2cc3oc(=O)c(CC(=O)NCC(=O)N[C@@H](C(=O)O)c4ccccc4)c(C)c3cc2c1C	none (no result: gsp ag)
COc1ccc(S(=O)(=O)N2CCC(C(=O)NCCC(=O)NCc3ccccc3OC)CC2)cc1	gsp antagonist 32µM
CC(NC(=O)CN(C)Cc1cccc(Cl)c1)c1ccccc1 (stereo not given)	gsp antagonist 11µM
COc1ccccc1OCCNC(=O)CCC(=O)N1CCOCC1	gsp ag inconclusive (no result: MBNL1-CUG inh)
O=C(/C=C/c1ccccc1[N+](=O)[O-])Nc1cc(S(=O)(=O)N2CCOCC2)ccc1N1CCOCC1	none (no result: MBNL1-CUG inh, BCR signal inh)
CCOC(=O)N1CCN(CC(=O)c2ccc(O)cc2O)CC1	gsp antagonist 11µM
Cc1cc(C(=O)CSc2nc3ccccc3c(=O)[nH]2)c(C)n1CC1CCCO1 (stereo not given)	gsp antagonist 35µM
CC1=C/C(=C(/c2cc(C)c(O)c(Br)c2)c2ccccc2S(=O)(=O)O)C=C(Br)C1=O	gsp antagonist 20µM, MBNL1-CUG inh inconclusive, BCR signal inh inconclusive
COc1ccc(CN2C(=O)c3ccccc3C2=O)cc1C(=O)N(C)CC(=O)Nc1ccc(F)cc1	BCR signal inh inconclusive (no result: MBNL1-CUG inh)
Cc1cc(C)c(O)c(-c2cc(C(=O)Nc3ccc(S(=O)(=O)N4CCOCC4)cc3)[nH]n2)c1	gsp antagonist 28µM, BCR signal inh inconclusive, S-ASM inh inconclusive
CCc1nc(Nc2ccc(N3CCN(C(C)=O)CC3)cc2)c2oc3ccccc3c2n1	MBNL1-CUG inh inconclusive, BCR signal inh inconclusive
O=C(O)c1ccc2c(c1)C(=O)N([C@H](Cc1ccc(O)cc1)C(=O)O)C2=O	none (no result: gsp ag, gsp antagonist, MBNL1-CUG inh, S-ASM inh)
O=C(Nc1cccc(Br)c1)c1ccc2nc(N3C(=O)CCC3=O)sc2c1	gsp antagonist 35µM, BCR signal inh inconclusive
COCCN(CCOC)c1nc(-c2ccc(C)cc2)nc2ccccc12	gsp antagonist 28µM
O=C(NC1CCN(Cc2ccccc2)CC1)c1cc(S(=O)(=O)N2CCOCC2)ccc1Cl	gsp antagonist 50µM (no result: MBNL1-CUG inh, BCR signal inh)
CCN(CC)c1ccc(Nc2nc(N3CCOCC3)c3ccccc3n2)cc1	gsp antagonist 50µM, BCR signal inh inconclusive
Cc1cc(NC(=O)c2ccc(-c3ccccc3[N+](=O)[O-])o2)no1	none (no result: MBNL1-CUG inh)
O=[N+]([O-])c1ccc(-c2nc(Nc3cccc(O)c3)c3ccccc3n2)cc1	gsp ag inconclusive, gsp antagonist 28µM, MBNL1-CUG inh inconclusive, BCR signal inh inconclusive, S-ASM inh inconclusive
c1ccc(N/N=C(\Cc2nc3ccccc3[nH]2)c2ccccc2)cc1	BCR signal inh inconclusive (no result: MBNL1-CUG inh)
CC1(C)Cc2c(ccc3ccccc23)/C(=C/C(=O)N2CCCCC2)N1	gsp antagonist 35µM
CCCc1nnc(NC(=O)c2nc(S(=O)(=O)Cc3cccc(C)c3)ncc2Cl)s1	gsp antagonist 28µM, BCR signal inh inconclusive
